# Compound activity as filed in PubChem BioAssay.
# A selection: hits, their analogues and other compounds. The true share with any hit is near 3.2%.
# TexasRed fluor: Total Fluorescence Counterscreen for Inhibitors of the Interaction of Thyroid Hormone Receptor and Steroid Receptor Coregulator 2. TRb/SRC2 Texas Red total fluorescence interference. Potency, µM (doses to about 106 µM), without a hit: at the highest dose fluorescence change, negative = quenching. hit rate 0.29% among 280,000. AID 1479, 2009; active = well fitted curve in either direction with a large enough effect; inconclusive = small, poorly fitted or top-dose-only effect
#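 Human TRβ ligand-binding domain (0.6 uM) and Texas Red SRC2 peptide (20 nM) in Tris buffer with 1 uM T3 and 5% DMSO were incubated with pinned compound for 5 hr at ambient temperature. Total fluorescence was computed as S + 2P (555/632 nm).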
# Tau fibril FP: qHTS for Inhibitors of Tau Fibril Formation, Fluorescence Polarization; K18 P301L tau heparin fibrillization, Alexa594 FP, 6 h; Potency, µM (doses to about 57.7 µM), without a hit: top-dose activity, negative = inhibition, hits mostly inhibitors; hit rate 0.39% among 280,000; AID 1468, 2008; also: nearly all actives have a fitted effect of over 55% in size
# Target sequence (P10636 561-689 P618L limits assumed): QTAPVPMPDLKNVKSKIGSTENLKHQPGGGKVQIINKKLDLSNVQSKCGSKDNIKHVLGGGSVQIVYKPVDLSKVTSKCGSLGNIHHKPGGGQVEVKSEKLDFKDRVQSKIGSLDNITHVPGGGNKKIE
#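 Compound effects on tau fibrillization are measured by Alexa 594 fluorescence polarization (ex 555, em 632 nm). K18 P301L tau is used at 15 uM with 0.24 uM labeled tracer, and 20 uM heparin induces aggregation over 6 hr at 37 C.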
# TRb SRC2 PPI: qHTS for Inhibitors of the Interaction of Thyroid Hormone Receptor and Steroid Receptor Coregulator 2; TRbeta-SRC2 peptide binding, fluorescence polarization; receptor liganded with 1 µM T3; Potency, µM (highest dose often 106 µM), inactives show top-dose activity change, negative = inhibition, actives largely listed as inhibitors; hit rate 0.065% among 280,000; AID 1469, 2008;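 also: plate controls were bound peptide for no effect and peptide without receptor for full effect; nearly all actives have a fitted effect of over 50% in size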
#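 Read-out is fluorescence polarization (555 nm excitation, 632 nm emission) of a Texas Red SRC2 coactivator peptide; loss of signal reflects blocked binding to human TRb ligand-binding domain in the presence of 1 uM T3.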
# Tau ThT inhib: qHTS for Inhibitors of Tau Fibril Formation, Thioflavin T Binding | hit rate 2.1% among 270,000 | recombinant tau K18 P301L, heparin-induced fibrillization, ThT fluorescence | Potency, µM (top dose mostly 57.4 µM), without a hit: at the top dose activity, negative = inhibition, most hits filed as inhibitors | AID 1460, 2008; also: nearly all actives have a fitted effect of over 55% in size
#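 ThT emission at 510 nm, taken 1 hr after adding 30 uM dye, quantifies aggregates formed when 20 uM heparin acts on human tau K18 P301L for 6 hr at 37 C.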
# GoLoco inh red: qHTS Assay for Inhibitors of RGS12 GoLoco Motif Activity (Red Fluorophore). Guanine nucleotide-binding protein G(i) subunit alpha-1 (Homo sapiens), P63096. Gai1:RGS12 GoLoco peptide FP, rhodamine, 10 min. Potency, µM (top dose mostly 61.6 µM), inactives show at the top dose activity, negative = inhibition, hits mostly inhibitors. hit rate 0.44% among 230,000; active = well fitted inhibition curve with a large enough effect, not every such curve was filed as active; inactive = no such curve, though single readings can be large or run the other way; also: nearly all actives have a fitted effect of over 30% in size
# Target sequence (P63096 whole entry, looked up): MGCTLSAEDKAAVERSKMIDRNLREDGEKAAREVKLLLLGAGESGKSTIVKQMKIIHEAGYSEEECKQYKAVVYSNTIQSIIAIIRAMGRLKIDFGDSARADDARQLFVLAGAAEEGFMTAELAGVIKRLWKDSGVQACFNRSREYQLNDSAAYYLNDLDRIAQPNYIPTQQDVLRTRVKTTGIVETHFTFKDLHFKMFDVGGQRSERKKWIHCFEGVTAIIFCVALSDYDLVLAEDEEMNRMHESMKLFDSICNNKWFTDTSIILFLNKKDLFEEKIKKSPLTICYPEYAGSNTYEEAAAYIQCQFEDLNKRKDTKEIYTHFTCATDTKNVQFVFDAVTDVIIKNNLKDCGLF
# Tau fluor cs: Counterscreen qHTS for Inhibitors of Tau Fibril Formation, Fluorescence Polarization; hit rate 0.93% among 280,000; tau K18 P301L (four-repeat tau fragment) Alexa594 fluorescence, heparin fibrillization; AID 1463, 2008; Potency, µM (highest dose often 57.7 µM), inactives show at the highest dose activity change, negative = decrease; also: nearly all actives have a fitted effect of over 55% in size
#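 Human K18 P301L tau (15 uM unlabeled plus 0.24 uM Alexa 594-labeled, final) in 100 mM sodium acetate pH 7 was mixed with compound and 20 uM heparin and incubated 6 hr at 37 C.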
# Active calls of the source: *; i = inactive; ? = inconclusive; / = no result given; [ ] = another dose, or the depositor's remark. Unless noted, calls follow the shape of the dose curve; as a rule, active = well fitted curve in the direction sought with a large enough effect; inconclusive = small, poorly fitted or top-dose-only effect, or another doubt; inactive = no such curve, though single readings can be large; an effect the other way counts as inactive or inconclusive. Unless noted, % is scaled to controls: 0 for no effect and ±100 for the full control effect; potency is read from the fitted curve at half-maximal effect.
SMILES,TexasRed fluor,Tau fibril FP,TRb SRC2 PPI,Tau ThT inhib,GoLoco inh red,Tau fluor cs
CC(C)OP(=O)(OC(C)C)/C(C=O)=N\Nc1ccc([N+](=O)[O-])cc1,-6.1%,4.9%,0.4%,15.8µM*,-4.1%,-11.1%
CNNC(=S)Nc1cccc(C(F)(F)F)c1,0.0%,5.5%,6.3%,-5.1%,-14.0%,-17.1%
O=C1NC(=O)c2c1c(-c1ccccc1)cc1[nH]c3ccc(O)cc3c21,-25.2%,/,8.5%,/,/,/
CC[n+]1c(C)sc2sc3ccccc3c21,0.7%,-60.5%,1.4%,/,11.2µM*,-10.6%
COc1ccc2ccccc2c1/C=N/N1C(=O)CSC1=S,-21.5%,-10.9%,28.4%,11.2µM*,88.2%,-28.9%
CN(Cc1ccco1)c1cc(-c2ccc3c(c2)OCO3)ncn1,/,/,/,/,-12.3%,/
CC1(OC(=O)c2ccc(Cl)nc2)C(=O)C=C2C=C(C3CC3)OC=C2C1=O (stereo unspecified),10.3%,-5.1%,-9.2%,-15.4%,6.3%,-11.5%
Cc1c(O)ccc(/C(Cc2ccc3ccccc3n2)=N\N)c1O,-1.9%,8.9%,-4.3%,7.08µM*,20.6%,11.2µM*[quencher]
O=C(O)c1cccc(NS(=O)(=O)c2ccc3c(c2)C(=O)c2ccccc2C3=O)c1,-9.4%,13.0%,0.5%,?,2.8%,-17.6%
CCC(C)C(NC(=O)OC(C)(C)C)C(=O)NC1COC2CC(n3ccc(=O)[nH]c3=O)OC12 (stereo unspecified),0.2%,/,-2.8%,/,/,/
Nc1ccc(Cc2ccc(N)c(O)c2)cc1O,-3.9%,?,-13.2%,14.1µM*,-21.0%,?
O=C1OCC2OC(O)C(O)C(O)C2OC(=O)c2cc(O)c(O)c(O)c2-c2c(O)c(O)c3oc(=O)c4c(c(O)c(O)c5oc(=O)c2c3c54)-c2c1cc(O)c(O)c2O (stereo unspecified),-8.7%,?,0.4%,7.94µM*,-45.4%,?
O=C(Oc1cccc(C(=S)N2CCOCC2)c1)c1cccc([N+](=O)[O-])c1,0.2%,1.9%,-6.8%,?,1.9%,?
Cc1cccc(C2=N[C@@H](CC(C)C)CO2)c1,3.2%[201 µM],-8.4%[126 µM],-2.0%[201 µM],-5.7%[126 µM],-1.3%[136 µM],-3.0%[126 µM]
c1cc2c(cc1Nc1nc(-c3ccc4c(c3)OCO4)cs1)OCCO2,2.7%,7.5%,10.3%,3.16µM*,12.9%,8.91µM*[quencher]
CC(C)C(=O)Cc1ccc2ccccc2n1,/,/,/,/,11.9%[14.2 µM],/
N#CC(C#N)=C1C=CC=CN1/C(=C\c1ccco1)C(=O)c1ccc(-c2ccccc2)cc1,4.0%,?,3.9%,15.8µM*,16.7%,-28.6%
CCCCCCCCCCCCCCN,-4.5%[201 µM],/,3.3%[201 µM],/,/,/
Cc1ccc2nc(-c3cccc(NS(C)(=O)=O)c3)cc(-c3ccccc3)c2c1,0.1µM*[quencher],-1.6%,-8.6%[53 µM],-1.8%,4.6%,-6.7%
O=C(N/N=C/c1cc([N+](=O)[O-])cc([N+](=O)[O-])c1O)/C(=C\c1cccs1)NC(=O)c1ccccc1,-8.6%,13.1%,2.7%,12.6µM*,i,-9.3%
CCCC[C@@H](C)/C=C(C)/C=C(\C)C(=O)NC1=C[C@@](O)(/C=C/C=C/C=C/C(=O)NC2=C(O)CCC2=O)[C@@H]2O[C@@H]2C1=O,-6.9%,/,-14.8%,/,/,/
Nc1cccn2c(-c3ccc(Cl)c(Cl)c3)cnc12,-3.9%,-6.4%,-0.9%,12.6µM*,36.1%,?
C=CCn1c(C)cc(C(=O)COC(=O)c2ccc(N)c([N+](=O)[O-])c2)c1C,2.8%,-9.1%,-4.4%,?,-4.0%,25.1µM*[quencher]
O=C(Nc1ccc(O)cc1)/C(=C\c1ccncc1)NC(=O)c1ccccc1,-1.1%,9.7%,-6.9%,14.5%,-9.4%,10.8%
CC(C)NC(=O)c1ccc(-n2c(-c3ccccc3)cc3c2CCCCC3)cc1,0.6%,12.6µM*,1.1%,8.7%,/,?
SMILES,TexasRed fluor,Tau fibril FP,TRb SRC2 PPI,Tau ThT inhib,GoLoco inh red,Tau fluor cs
Cc1ccc(C)c(CSc2nc3ccncc3n2CC(=O)Nc2ccc(N(C)C)cc2)c1,0.8%,?,0.5%,?,/,10µM*[quencher]
CCc1ccccc1NCC(=O)Nc1ccc(Cl)c(C(F)(F)F)c1,-1.5%,?,5.4%,-18.9%,4.8%,17.8µM*[quencher]
CN(Cc1ccccc1)C(=O)[C@H](Cc1ccc2ccccc2c1)NC(=O)[C@@H]1CCCN1C(=O)Nc1ccccc1[N+](=O)[O-],-0.6%,13.6%,-4.0%,?,7.1%,-27.1%
Cc1ccc(NC(=O)COc2ccccc2C(=O)Nc2ccccc2)cc1Cl,-0.3%,4.47µM*,13.4%,-0.9%,3.6%,?
O=C(N/N=C/c1ccc([N+](=O)[O-])o1)C(O)c1ccccc1 (stereo unspecified),3.4%,0.2%,-1.2%,/,4.3%,-6.6%
Cc1cccc(NC(=S)N/N=C/c2cccc([N+](=O)[O-])c2)c1,0.9%,2.3%,2.2%,-15.7%,-1.3%,-29.8%
CCC(=O)Nc1c(C#N)c2nc3ccccc3nc2n1C1CCCCC1,0.2%,7.2%,-3.9%,-12.2%,8.7%,1.6%
CCCCCCCCCCCC(=O)c1c(O)cccc1O,-0.5%,?,-0.7%,?,24.0%,12.6µM*[quencher]
C#CCN1C(=O)S/C(=C/C=C/c2ccc(N(C)C)cc2)C1=O,?,?,?,1.58µM*,-85.4%,19.9%
CCCCCCCC[Si](Cl)(Cl)Cl,0.9%[201 µM],/,0.8%[201 µM],/,/,/
COc1ccc(N2CSC3=C(C#N)C(c4cc(OC)c(OC)cc4OC)CC(=O)N3C2)c(OC)c1 (stereo unspecified),4.9%,12.6µM*,1.5%,8.91µM*,-8.2%,?
CN1C(=O)/C(=C/C=C2\SCCN2C)SC1=S,-2.7%,4.3%,9.3%,?,11.6%,-14.5%
C=CS(=O)(=O)c1sc(Cl)c(N2CCOCC2)c1[N+](=O)[O-],-1.1%,-1.9%,-9.7%,3.55µM*,-15.3%,?
CC(=O)[C@@]1(N=Nc2ccc(S(N)(=O)=O)cc2)CCOC1=O,/,/,/,/,-3.0%[14.2 µM],/
CC(=O)NN1C(=O)/C(=C\c2ccccc2)SC1=S,-2.3%,-8.2%,-0.6%,-9.5%,-9.5%,-11.7%
COc1ccc(NC(=S)NNC(=S)Nc2cccc(C(F)(F)F)c2)cc1,-1.5%,0.0%,1.8%,?,-1.7%,14.1µM*[quencher]
C=CSc1sc(Cl)c(N2CCOCC2)c1[N+](=O)[O-],-14.7%,-6.2%,-1.2%,14.1µM*,10.6%,?
